Assay outcomes deposited in PubChem BioAssay by National Center for Advancing Translational Sciences (NCATS).
IP6K1 inhibitor: IP6K1 kinase inhibition; Q92551; IP6K1 kinase, ADP-Glo luminescence, 2 h; active compounds read low; activity change, % (series mostly up to about 58 µM); 140,000 compounds, 0.81% hits; in the data active = activity change below about -25%; note: % is set by controls: 0 for no effect and ±100 for the full control effect
Target sequence (Q92551 whole entry, looked up): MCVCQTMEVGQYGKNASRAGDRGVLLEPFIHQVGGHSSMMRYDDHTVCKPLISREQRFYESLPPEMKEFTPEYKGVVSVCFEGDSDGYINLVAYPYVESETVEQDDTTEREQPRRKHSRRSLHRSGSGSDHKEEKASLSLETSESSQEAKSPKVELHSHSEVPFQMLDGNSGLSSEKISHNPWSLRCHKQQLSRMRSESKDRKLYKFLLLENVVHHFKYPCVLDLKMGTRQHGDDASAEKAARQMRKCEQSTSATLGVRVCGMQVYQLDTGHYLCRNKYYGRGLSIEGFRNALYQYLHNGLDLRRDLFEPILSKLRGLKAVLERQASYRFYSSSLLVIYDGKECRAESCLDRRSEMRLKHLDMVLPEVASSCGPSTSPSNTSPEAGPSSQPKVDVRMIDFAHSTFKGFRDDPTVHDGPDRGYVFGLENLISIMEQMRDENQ
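ADP-Glo luminescence measures ADP made by human IP6K1 during a 2 h RT reaction with ATP/IP6 (mix at 1.3 mM/130 uM); top library doses 57.5 and 19.1 uM final.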
KDM5B inhibitor: inhibitors of human KDM5B histone demethylase; Q9UGL1; Potency, µM (doses to about 57.7 µM), hits mostly inhibitors; 220,000 compounds, 2.6% hits; KDM5B demethylase, FDH-coupled NADH fluorescence (FDH is formaldehyde dehydrogenase); note: potency is the fitted concentration of half-maximal effect; 0% is about no effect; nearly all actives have a fitted effect of over 70% in size
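Measured: NADH fluorescence change, 30 min, RT. System: KDM5BΔAP 200 nM final, H3K4me3 peptide, α-KG, Fe(II), ascorbate, NAD⁺ plus FDH, pH 7.5 HEPES. Compounds: titrated, 10 min pre-incubation with enzyme.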
Active calls of the source: *; i = inactive; ? = inconclusive; . = no result given. Hits are enriched below; roughly 2.8% of the tested compounds scored in any of these assays.

SMILES	IP6K1 inhibitor	KDM5B inhibitor
COc1ccc(CN2CCOc3nc(-c4cc5ccccc5o4)ncc3C2=O)cc1	-1	32µM*
Cc1cc(C)c(CNC(=O)c2cc(-c3ccccc3)cc3c2OCCN3C)c(=O)[nH]1	1	32µM*
Cc1cn2nc(C(=O)NCC(C)C)cc2c(N2CCCC2)n1	14	28µM*
COC(=O)C1=C(C)NC(=O)CC1C(=O)Nc1ccc(Cl)cc1 (stereo unspecified)	.	i
CCCCn1c(=O)[nH]c(=O)c2c1nc(CSc1nnnn1-c1ccc(C)cc1)n2CCC	.	i
COc1cc(/C=C(\C#N)C(=O)C(C)(C)C)ccc1OCc1c(F)cccc1Cl	.	i
CC1(CNCc2ccccc2)COc2ccc(C(=O)NCc3cccs3)cc2N1 (stereo unspecified)	4	32µM*
CCn1cc2c3c(cccc31)CN(C(=O)c1ccc(OC)c(F)c1)CC2	4	32µM*
CNC(=O)c1cc(C)nc2onc(C3CCN(C(=O)c4ccc(F)cc4)CC3)c12	9	.
CC(C)CCN1CCC2(C1)C(=NC1CCCC1)NC(=O)N2c1cccnc1 (stereo unspecified)	-7	i
CS(=O)(=O)N1CCCC1c1noc(CCC(=O)N2CCCCCC2)n1 (stereo unspecified)	-9	.
O=C(COC(=O)C12CC3CC(CC(Br)(C3)C1)C2)Nc1ccc([N+](=O)[O-])cc1Br	.	i
COc1ccc(Cl)cc1NC(=O)CCC1CCCN(c2ccc(C(F)(F)F)cn2)C1 (stereo unspecified)	8	28µM*
Cc1nn(CC(=O)N2CCCCCC2)c(=O)c2nc(-c3ccccc3)sc12	1	32µM*
Cc1cc(C(=O)N2C[C@@H](COCC3CC3)[C@H](c3ccccn3)C2)n[nH]1	2	i
CCOC(=O)C(=O)Nc1ccc(C(=O)OCC)cc1	.	i
CC(=O)c1cccc(NC(=O)CSc2nnc3n(CC(C)C)c(=O)c4cc(F)ccc4n23)c1	.	i
CCN(CC)S(=O)(=O)c1ccc(N2CCN(C)CC2)c(NC(=O)Cc2ccccc2)c1	.	i
Cc1cccc(-c2nc3ccc(C(=O)N(C)C)cc3o2)n1	-24	.
O=C(O)c1cnc(NCc2cccnc2)nc1-c1ccc(Cl)cc1	-11	32µM*
O=C(Cc1ccccn1)N1CCN(c2nc3ncccc3o2)CC1	-12	?
COCCN1C(=O)c2cccn2CC1CNC(=O)Cc1cccc(F)c1 (stereo unspecified)	12	i
CC(=O)Nc1ccc(CN2CCC[C@H]2c2nc(-c3ccnc(N4CCC(C(N)=O)CC4)c3)no2)cc1	13	32µM*
CCC1CCCCN1C(=O)Cn1c(-c2ccccc2)nc(C)cc1=O (stereo unspecified)	.	i
O=C(c1ccco1)N1N=C(c2c(-c3ccccc3)c3ccccc3[nH]c2=O)CC1c1ccccc1 (stereo unspecified)	.	i
SMILES	IP6K1 inhibitor	KDM5B inhibitor
O=C(NC1CCCCCC1)c1nn(-c2ccccc2)c(=O)c2ccccc12	.	i
C=CCNC(=O)C(NC(C)=O)C1CCCC1 (stereo unspecified)	.	i
O=C(NC1CC1)c1cc2cccnn2n1	-1	32µM*
Cn1cnc2cc(C(=O)N[C@@H]3COCC[C@@H]3OCc3cscn3)ccc21	0	i
COc1ccc(NC(=O)Cc2c(C)c3ccc(OC)cc3oc2=O)c(OC)c1	.	i
COC[C@@H]1CN(c2ncccn2)C[C@H]1C(=O)N(C)Cc1ccco1	17	18µM*
CC1=C(C(=O)OC(C)C)C(c2ccccc2F)N2C(CC(=O)N3CCCC3)=CSC2=N1 (stereo unspecified)	-6	?
O=C(O)c1ccc(-c2nnc3ccc(NC(=O)C4CCC4)cn23)cc1	-1	32µM*
COc1ccc(Cl)cc1C(=O)NCc1nnc2ccc(-c3ccc(Cl)cc3)nn12	11	i
CC[C@@H](Nc1ncnc2c1CN(C1CCNCC1)C(=O)CN2C)c1ccccc1	-2	?
Cc1ccc(S(=O)(=O)N2CCCC2C(=O)n2nc(C)c(Sc3ccccc3)c2C)cc1 (stereo unspecified)	.	i
Cc1ccc(S(=O)(=O)NCC2(c3ccccc3)CC2)c(Cl)c1	.	i
O=C(NCc1ccccc1F)c1nc2sccn2c1-c1ccncc1	13	.
COc1ccc(CCC(=O)N2[C@@H]3CC[C@H]2CC(NC(=O)c2ccc(F)cc2)C3)cc1 (stereo partly specified)	1	i
O=C1NC(=NC2CCCC2)C2(CCN(CC3CCCCC3)C2)N1c1cc(F)cc(F)c1 (stereo unspecified)	7	i
CCOc1ccccc1-n1cnc2cc(C(=O)NCC(OCC)OCC)ccc21	.	i
O=C(O)c1ccc2c(c1)oc1ccccc12	.	i
O=c1c2c(-c3ccc(Cl)cc3)noc2ncn1Cc1ccc(F)cc1Cl	.	i
Cc1ccc(NC(=O)N2CCc3c(c4ccccc4n3C)C2)cc1C	-2	32µM*
O=C(Cc1ccc(F)cc1)N(CC1CCN(Cc2ccccc2F)CC1)CC1CCCO1 (stereo unspecified)	0	i
O=C(NCc1ccnc2[nH]ccc12)c1ccccc1Cl	10	35µM*
CCOC(=O)c1cccc(NC(=O)N2CC[C@@H](CC(=O)Nc3ccccc3)[C@@H](CC)C2)c1	8	i
Cc1cc(C)n2nc(C(=O)N3CCN4C(=O)CN(C)C(=O)C4C3)cc2n1 (stereo unspecified)	-17	28µM*
COc1ccccc1-c1cc2c(ccn2C)c(C(=O)NCc2cccnc2)n1	31	i
COc1nc2ccccc2nc1CCC(=O)N[C@H]1COC[C@H]1Cc1cc(C)no1	-2	28µM*
SMILES	IP6K1 inhibitor	KDM5B inhibitor
COc1ccc(-c2c(C(=O)NCc3ccc(F)cc3)nc3sccn23)cc1	13	.
Cc1c(C(=O)N[C@H]2[C@H]3CCO[C@H]3[C@@H]2N(C)C)[nH]c2c(F)cccc12	27	?
O=C(N[C@H]1CCN2C(=O)c3cc(/C=C/c4ccccc4)ccc3NC(=O)[C@H]12)C1CCCC1	-7	32µM*
Cc1ccc(C(=O)NCc2nnc3c(-c4nc(C(C)C)no4)cccn23)cc1	18	?
CN1Cc2nc(Nc3ccc(C(F)(F)F)cc3)ccc2OCC1=O	-8	?
Cc1c(-c2ccccc2)[nH]c2c(CNC(=O)Cn3ccc(=O)[nH]c3=O)cc(Cl)cc12	-13	28µM*
Cc1nc(-c2ccc(F)cc2)n(Cc2nc(-c3ccc(OC(C)C)cc3)oc2C)c(=O)c1CCO	-2	16µM*
C[C@@]1(O)CCN(C(=O)CCc2ccc(-c3cccs3)o2)C[C@@H]1O	0	13µM*
CCC(C)C(=O)Nc1cc(S(=O)(=O)N(CC)CC)ccc1N1CCOCC1 (stereo unspecified)	.	i
Cc1ccc(C(=O)C(C#N)C(=O)NC2CCCCC2)cc1C (stereo unspecified)	.	i
CN(C)Cc1nnc(C2CC(NC(=O)c3cnc4ccccc4n3)C2)n1C (stereo unspecified)	-3	i
COc1ccccc1CN1CCc2nc(C(=O)Nc3ccc(Cl)cc3)oc2CC1	17	35µM*
Cc1ccc(S(=O)(=O)N2c3cccc4cccc(c34)S2(=O)=O)cc1	.	i
CN(CC(=O)NC(=O)NC1CCCC1)CC(=O)Nc1ccc(Cl)c(C(F)(F)F)c1	.	i
COc1nc2nc(CCc3ccccc3)n(C)c2cc1-c1cccc(CO)c1	3	35µM*
Cc1c(Cl)cccc1NC(=O)Cn1cc(C#N)c2ccccc21	.	i
CN1[C@@H](CCC(=O)N2CCN(c3ccccn3)CC2)CNC(=O)[C@@H]2[C@H]1CCN2Cc1ncc[nH]1	-4	22µM*
CO[C@H]1CN(C2CCN(C(=O)c3noc(C)c3Cn3cccn3)CC2)[C@H]1c1cccnc1	7	.
O=C(c1cccs1)N1CCCCCCC1	.	i
